Assay results from PubChem BioAssay AID463173 (ICCB-Longwood Screening Facility, Harvard Medical School, 2010).
Among all 52,000 compounds or so, about 1,700 (3.3%) were called active. What follows is part of a selection rich in actives, with near analogues and random picks from the rest. A number with no mark means an inactive call. Rule as the data show it: active = survival mostly below about 52% (no sharp cut-off); inactive = mostly above about 56%.

tested on: Wild type; test: S. aureus survival, RN4220 and DeltatarO strains – OD600, teichoic acid synthesis inhibitors, primary screen (AID 463173); details: S. aureus RN4220 wild type/DeltatarO growth, OD600, 18 h, active compounds read low, screened at 18.75 µg/mL (by protocol)

Row | Compound | survival
1 | COc1cc(Cl)c(NC(=O)CN2C(=O)c3cccnc3Sc3ccccc32)c(OC)c1 | 72%
2 | Cc1nc2c(-c3ccc(F)cc3)c(C)nn2c(C)c1CCC(=O)N1CCN(c2ccccc2)CC1 | 75%
3 | Cc1[nH]c2ccccc2c1C1(O)C(=O)N(Cc2ccccc2)c2ccc(Cl)cc21 (stereo not drawn) | 28%
4 | O=C(O)/C(=C/C(=O)c1ccccc1)Nc1ccccc1 | 100%
5 | CCCCn1cc(S(=O)(=O)c2cc(C)ccc2C)c(=O)c2cc(F)c(F)cc21 | 83%
6 | Cc1cc(C)c(Cn2c(C(O)c3ccccc3)nc3ccccc32)c(C)c1 (stereo not drawn) | 11% (active)
7 | CCOc1cccc2sc(NC(=O)CS(=O)(=O)c3ccc(C)cc3)nc12 | 72%
8 | COCCCNC(=O)CSc1nc2cc3c(cc2c(=O)n1CCCC(=O)NCc1ccc(OC)cc1)OCO3 | 70%
9 | CC(=O)c1ccc(NC(=O)c2cc3c([nH]c2=O)CC(c2ccccc2)CC3=O)cc1 (stereo not drawn) | 85%
10 | COc1ccc(C(=O)NCc2ccc3c(c2)CCN3C(=O)c2ccccc2)cc1 | 82%
11 | COc1ccc(CCNC(=O)c2ccc3nc(CCc4ccccc4)oc3c2)cc1OC | 10% (active)
12 | COc1ccccc1CN1CCNC(=O)C1=O | 77%
13 | Cc1cc(C)cc(NS(=O)(=O)c2ccc3c(c2)OCC(C(=O)N2CCCC2)O3)c1 (stereo not drawn) | 78%
14 | Cc1ccc2nc(Cl)c3cc(C(=O)N4CCCCC4)sc3c2c1 | -2% (active)
15 | Cc1cc(C)nc(N2CCC(C(=O)Nc3nnc(C(C)C)s3)CC2)n1 | 107%
16 | Clc1ccccc1-c1nnc(-c2ccccc2CNc2ccc(Br)cc2)o1 | 91%
17 | Cc1cc(C)c(-c2n[nH]c3c2C(c2ccccc2F)N(Cc2ccco2)C3=O)c(O)c1 (stereo not drawn) | 8% (active)
18 | CC(=O)Nc1ccc(S(=O)(=O)N2CCC(C)CC2)cc1 | 112%
19 | O=C(Nc1cccc(C(=O)OCc2cc(=O)n3c4c(sc3n2)CCCC4)c1)c1cccc(Cl)c1 | 73%
20 | CCOC(=O)Cn1cnc2c(cnn2-c2ccc(C)c(C)c2)c1=O | 72%
21 | Cc1nn(-c2ccccc2)c2sc(C(=O)Nc3ccccc3Br)cc12 | 7% (active)
22 | Cc1ccc(CNC(=O)Cc2c(C(=O)O)c(C)cn2C)cc1 | 85%
23 | COC(=O)c1sc2cccc(F)c2c1S(=O)(=O)Nc1cc(OC)cc(OC)c1 | 0% (active)
24 | NS(=O)(=O)c1ccc(Nc2nc3nonc3nc2Nc2ccc(S(N)(=O)=O)cc2)cc1 | 109%

Row | Compound | survival
25 | COc1cc(OC)cc(C(=O)Nc2cc(-c3nc4ccccc4s3)ccc2OC)c1 | 67%
26 | COc1ccc(N2CCN(C(=O)c3cc4c(s3)-c3ccccc3OC4)CC2)cc1 | 116%
27 | O=C1CC(c2ccccc2)Cc2[nH]c(=O)c(C(=O)Nc3cccc(Cl)c3)cc21 (stereo not drawn) | 0% (active)
28 | Cc1ccc(NC(=O)c2cc(C)nc3c2c(C)nn3-c2cccc(Cl)c2C)c(C)c1 | -6% (active)
29 | Cc1ccc(Cl)cc1NC(=O)CN1C(=O)c2cccc3cccc1c23 | 71%
30 | Cc1ccc(C)c(NC(=O)c2nc(S(=O)(=O)Cc3ccc(F)cc3)ncc2Cl)c1 | 109%
31 | CCOC(=O)c1cccc(Nc2c3c(nc4ccccc24)CCC3)c1 | 73%
32 | Cc1nc(N2CCOCC2)c2c(C(=O)Nc3cccc(C(F)(F)F)c3)c(C)oc2n1 | 78%
33 | O=C(c1ccc2c(c1)N(Cc1cccc(Cl)c1)C(=O)c1ccccc1S2(=O)=O)N1CCc2ccccc21 | -3% (active)
34 | COc1ccc(NC(=O)N(Cc2ccco2)C2CCN(C(C)=O)CC2)c(OC)c1 | 85%
35 | O=C(NCCc1ccc(Cl)cc1)c1ccc(CS(=O)Cc2ccccc2Cl)o1 (stereo not drawn) | 62%
36 | Cc1ccccc1-c1nnc(SCC(=O)N2CCCc3ccccc32)o1 | 15% (active)
37 | COc1ccc(-n2ncc3c2ncn2nc(-c4ccc(Cl)cc4Cl)nc32)cc1 | 92%
38 | Cc1cccc(C)c1OCCCCn1c(C2CC(=O)N(c3ccc(F)cc3)C2)nc2ccccc21 (stereo not drawn) | 34%
39 | CCC(=O)N1CCc2cc(Br)cc(S(=O)(=O)N3CCC(C(=O)Nc4ccc(OC)cc4)CC3)c21 | 0% (active)
40 | CS(=O)(=O)c1ccc(-c2nnc(NC(=O)c3ccc4c(c3)OCCO4)o2)cc1 | 75%
41 | CC(C)c1ccc(NC(c2nnc(-c3ccccc3)o2)c2ccc(F)cc2Cl)cc1 (stereo not drawn) | 69%
42 | CCS(=O)(=O)NCC(c1ccco1)N1CCN(c2ccccc2)CC1 (stereo not drawn) | 89%
43 | COc1ccc(NC(=O)c2cc3c([nH]c2=O)CC(c2ccccc2)CC3=O)cc1 (stereo not drawn) | 63%
44 | CCOC(=O)c1[nH]c(C)c(CCC(=O)Nc2ccccc2OCC)c1C | 84%
45 | CC(=O)N1CCc2c(sc3c2c(=O)n(-c2ccccc2)c(=O)n3CC(=O)c2ccc(F)cc2)C1 | 91%
46 | COc1cc(NC(=O)C2CCN(c3cnc4ccccc4n3)CC2)cc(OC)c1OC | -6% (active)
47 | O=C(Cc1ccccc1)Nc1cccnc1 | 116%
48 | O=C(NCc1cccc(F)c1)c1ccc2nc(CCc3ccccc3)oc2c1 | 71%

Row | Compound | survival
49 | O=C(COc1ccccc1Cl)OCc1cc(=O)n2nc(C3CCCCC3)sc2n1 | 71%
50 | COc1ccc(CCn2c(=O)[nH]c3cc(C(=O)N4CCN(c5ccccc5)CC4)ccc3c2=O)cc1OC | 102%
51 | O=C(CSc1nc2c([nH]c3ccccc32)c(=O)n1-c1ccccc1F)Nc1cccc(C(F)(F)F)c1 | 71%
52 | Cc1nn2c(=O)cc(COC(=O)c3ccccc3NC(=O)C(C)C)nc2s1 | 74%
53 | Cc1ccc2nc(NC(=O)CSc3nccn3Cc3ccccc3)sc2c1 | 10% (active)
54 | O=C(NC1CCCCC1)c1ccc(Cn2c(SCc3ccc(F)cc3)nc3cccnc32)cc1 | 0% (active)
55 | COc1cc(CNCCSc2nnnn2C)ccc1OCc1ccc(Cl)cc1Cl | 0% (active)
56 | CCCn1c2ccccc2c2cnn(CC(=O)NCC3CCN(Cc4ccc(C)cc4)CC3)c(=O)c21 | -1% (active)
57 | Cc1ccc(Cl)cc1N(C)C(=O)c1cc2c(Cl)nc3ccccc3c2s1 | 70%
58 | O=c1[nH]c2cc3c(cc2cc1CN(CCN1CCOCC1)C(=S)Nc1ccccc1)OCCO3 | 109%
59 | COc1ccc(OC)c(CNC(=O)c2ccc3c(c2)c(C)c(C)n3Cc2ccc(Cl)cc2)c1 | 82%
60 | CCCCc1nc2ccccc2c(C(=O)O)c1C | 106%
61 | COc1cccc(C(=O)c2sc(Nc3ccc(F)c(Cl)c3)nc2N)c1 | 65%
62 | CCOc1cc(C(=O)NCc2nc(-c3cccc(C)c3)no2)cc(OCC)c1OCC | 89%
63 | CC(=O)c1cccc(NC(=O)[C@H](Cc2ccccc2)N2Cc3ccccc3C2=O)c1 | 81%
64 | CCOc1cccc2cc(-c3cn4c(n3)sc3ccccc34)c(=O)oc12 | 64%
65 | Cc1c(C(=O)Nc2ccccc2Br)oc2ccc(S(=O)(=O)N3CCOCC3)cc12 | 113%
66 | Cc1cccc(CNC(=O)c2ccc3c(c2)N(C)C(=O)C2CCCCN32)c1 (stereo not drawn) | -3% (active)
67 | O=C(Nc1cccc(C(F)(F)F)c1)c1cc(-c2ccc(Cl)cc2)on1 | 83%
68 | Cc1ccc(C)c(N2CCN(C(=O)C3CCCN(Cc4nc(-c5cccc(Cl)c5)oc4C)C3)CC2)c1 (stereo not drawn) | 81%
69 | COc1cc(OC)c(NS(=O)(=O)c2c(C(=O)N3CCC(C)CC3)c(C)n(C)c2C)cc1Cl | -1% (active)
70 | COc1ccc(NC(=O)C2CCN(S(=O)(=O)c3c(C)noc3/C=C/c3ccco3)CC2)cc1 | 128%
71 | COc1cccc(-c2csc(-c3c(N)c(C(=O)c4ccccc4)n4ccccc34)n2)c1 | 72%
72 | Cc1ccc(C)c(Cn2c(=O)n(CCCCC(=O)NCc3ccc4c(c3)OCO4)c(=O)c3ccccc32)c1 | 110%

Row | Compound | survival
73 | COc1cc(CNCCSc2nnnn2C)ccc1OCc1c(F)cccc1Cl | 73%
74 | CCOc1ccc(-c2nc(SCC(=O)NC3CCCC3)c(-c3ccccc3)[nH]2)cc1OC | 73%
75 | CC1C(=O)N2CCCc3cc(S(=O)(=O)N4CCC(C(N)=O)CC4)cc1c32 (stereo not drawn) | -3% (active)
76 | N#C/C(=C/c1ccc(Cl)cc1)c1nc(-c2ccc(Br)cc2)cs1 | 83%
77 | CCN(C(=O)c1sc2cc(OC)ccc2c1Cl)c1ccccc1 | -9% (active)
78 | COc1ccc(NC(=O)c2oc3ccccc3c2NC(=O)c2cc(C)cc(C)c2)c(OC)c1 | 79%
79 | COc1cccc(N2CCN(C(=O)CCn3nc(C)c(S(=O)(=O)N4CCCC4)c3C)CC2)c1 | 76%
80 | CCOc1ccccc1CNC(=O)CN1C(=O)c2cccnc2Oc2ccc(C)cc21 | 136%
81 | CCCOc1ccc(-c2cccc(NS(=O)(=O)c3ccc(CC)cc3)c2)nn1 | 69%
82 | Cc1cccc(NC(=O)CSC2=Nc3ccccc3C3=NC(CC(=O)NCc4cccs4)C(=O)N23)c1 (stereo not drawn) | 81%
83 | O=C(CS(=O)(=O)c1cccc2nsnc12)Nc1cc(F)ccc1F | 97%
84 | CCOc1cc(C2CC(=O)Nc3cc4c(cc32)OCCO4)ccc1O (stereo not drawn) | 78%
85 | COc1ccc(-c2cc(C(F)(F)F)nc(SCCC(=O)Nc3cccc(O)c3)n2)cc1 | 80%
86 | Cc1cc(C)cc(OCC(=O)Nc2c(C(=O)c3ccccc3)oc3ccccc23)c1 | 78%
87 | CCc1ccc(Cn2c(CNS(=O)(=O)c3ccc(C)c(C)c3)nc3cccnc32)cc1 | 71%
88 | COC(=O)c1ccc(NC(=O)Cn2nc(C(=O)Nc3ccc(C)cc3)ccc2=O)cc1 | 85%
89 | O=C(Nc1ccccc1Cl)c1ccc(F)c(S(=O)(=O)NCc2ccc(Cl)c(Cl)c2)c1 | 69%
90 | Cc1ccc(CNC(=O)CN2C(=O)CCn3nc(-c4ccccc4)cc32)cc1 | 68%
91 | CSc1ccc(-c2nc3cccc(C)n3c2Nc2ccc(Cl)cc2)cc1 | 101%
92 | O=C(Nc1ccc(F)cc1F)C(Cc1ccccc1)N1Cc2ccccc2C1=O (stereo not drawn) | -6% (active)
93 | CCOC(=O)c1ccc(Nc2cc(-c3ccccc3)nc(C)n2)cc1 | 83%
